G9a block: qHTS Assay for Inhibitors of Histone Lysine Methyltransferase G9a | G9a H3K9 monomethylation, AlphaScreen, 2 h | Potency, µM (titrated, usually from 102 µM), for inactives: at the top dose activity, negative = inhibition, most hits filed as inhibitors | Histone-lysine N-methyltransferase EHMT2 (Homo sapiens), Q96KQ7 | 350,000 tested, 8.8% active; note: % is set by controls: 0 for no effect and ±100 for the full control effect; nearly all actives have a fitted effect of over 75% in size
Target sequence (Q96KQ7 913-1193 limits assumed): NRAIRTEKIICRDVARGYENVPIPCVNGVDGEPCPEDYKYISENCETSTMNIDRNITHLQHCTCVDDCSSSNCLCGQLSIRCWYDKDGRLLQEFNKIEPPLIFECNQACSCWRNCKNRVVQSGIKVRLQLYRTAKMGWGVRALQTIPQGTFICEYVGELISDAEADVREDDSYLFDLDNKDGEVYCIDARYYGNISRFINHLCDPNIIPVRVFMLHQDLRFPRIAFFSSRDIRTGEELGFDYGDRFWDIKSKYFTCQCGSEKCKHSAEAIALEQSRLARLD
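AlphaScreen detection with an anti-monomethyl H3K9 antibody quantified product after a 2 h room-temperature reaction containing 500 nM biotinylated H3K9 peptide, 20 µM SAM and 20 nM enzyme, which had been preincubated 15 min with compound.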
JMJD2A Tudor inh: qHTS Assay for Inhibitors of JMJD2A-Tudor Domain. Lysine-specific demethylase 4A (Homo sapiens), O75164. AlphaScreen JMJD2A-Tudor / H3K4me3 peptide binding. Potency, µM (highest dose often 114 µM), inactives show at the highest dose activity change, negative = inhibition, most hits filed as inhibitors. 390,000 tested, 4.4% active. AID 504339, 2011; note: % is set by controls: 0 for no effect and ±100 for the full control effect; nearly all actives have a fitted effect of over 50% in size
HP1b binding inh: HTS for Inhibitors of HP1-beta Chromodomain Interactions with Methylated Histone Tails | AlphaScreen HP1-beta / biotin-H3K9me3 peptide binding | Potency, µM (doses to about 114 µM), without a hit: at the highest dose activity change, negative = inhibition, actives largely listed as inhibitors | 390,000 tested, 0.56% active | AID 540317, 2011; note: nearly all actives have a fitted effect of over 70% in size
Target sequence (P83916 whole entry, looked up): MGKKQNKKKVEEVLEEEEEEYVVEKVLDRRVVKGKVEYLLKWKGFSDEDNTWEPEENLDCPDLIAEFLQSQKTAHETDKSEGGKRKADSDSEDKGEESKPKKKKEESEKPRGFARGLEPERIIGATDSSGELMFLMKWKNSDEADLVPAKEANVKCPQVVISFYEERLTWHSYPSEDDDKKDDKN
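Compound inhibition of the preformed complex between 50 nM HP1-beta and 50 nM biotinylated H3K9me3 peptide was read by AlphaScreen. Buffer was PBS pH 7.4 with 0.01% Tween-20. Incubations ran 30 min at room temperature, with 10 ug/mL donor/acceptor beads.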
ALOX12 inh: Primary qHTS assay for inhibitors of human arachidonate 12S-lipoxygenase (ALOX12): Round 2. Polyunsaturated fatty acid lipoxygenase ALOX12 (Homo sapiens), P18054. purified 12hLO, xylenol orange hydroperoxide absorbance. Potency, µM (series often up to 108 µM), for the others: at the highest dose activity change, negative = inhibition, most hits filed as inhibitors. 580,000 tested, 1.1% active; note: % is set by controls: 0 for no effect and ±100 for the full control effect
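Purified human 12hLO at 150 nM in 25 mM Hepes, 0.01% Triton X-100, pH 7.0, preincubated 15 min at room temperature with compound. Reaction started with 40 uM arachidonic acid, 30 min at room temperature. Hydroperoxide measured by Fe-xylenol orange, 573/405 nm absorbance ratio.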
PLK1 PBD block: qHTS for Inhibitors of PLK1-PDB (polo-like kinase 1 - polo-box domain): Primary Screen; Serine/threonine-protein kinase PLK1 (Homo sapiens), P53350; AID 720504, 2013; Potency, µM, without a hit: max response, negative = inhibition, hits mostly inhibitors; 360,000 tested, 2.8% active; Plk1 PBD binding of FITC phosphopeptide, fluorescence polarization; note: series mostly up to about 57 µM; % is set by controls: 0 for no effect and ±100 for the full control effect; nearly all actives have a fitted effect of over 65% in size
BAZ2B inh: qHTS Assay for Inhibitors of BAZ2B; Potency, µM (top dose mostly 114 µM), for the others: at the top dose activity change, negative = inhibition, usual class: inhibitors; AID 504333, 2011; Bromodomain adjacent to zinc finger domain protein 2B (Homo sapiens), Q9UIF8; AlphaScreen BAZ2B-H3K14Ac peptide displacement; 360,000 tested, 4.4% active; note: % is set by controls: 0 for no effect and ±100 for the full control effect; nearly all actives have a fitted effect of over 60% in size
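BAZ2B 50 nM plus b-H3(5-23)K14Ac 50 nM, PBS pH 7.4/0.01% Tween-20, 30 min RT; compound added (max 110 uM), 30 min RT; streptavidin donor/Ni-chelate acceptor beads 10 ug/mL final, 20 min dark; AlphaScreen read.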
* = called active by the depositor; i = inactive; ? = inconclusive; · = no result given; ! = a repeat was not active; [ ] = dose if it differs, or a comment. This is a sample that favours compounds with a hit; in the whole collection about 9% have one here. Calls come from the whole dose curve; as a rule, active = well fitted curve in the direction sought with a large enough effect; inconclusive = small, poorly fitted or top-dose-only effect, or another doubt; inactive = no such curve, though single readings can be large; an effect the other way counts as inactive or inconclusive. Potency is the fitted concentration of half-maximal effect.

SMILES	G9a block	JMJD2A Tudor inh	HP1b binding inh	ALOX12 inh	PLK1 PBD block	BAZ2B inh
COc1ccccc1/C=C/C(=C1/C(=O)N(c2ccccc2)N=C1C)c1ccc(C)cc1	?	2.8µM*	2.5µM*	-27%	-25%	2.8µM*
Cc1ccc(NC(=O)CCCc2nc(-c3ccco3)no2)cc1Cl	-24%[59 µM]	-18%	18%	-29%	·	-7%
N#CCC(=O)N/N=C/c1cc(Br)ccc1OCc1cccc2ccccc12	-12%[2.33 µM]	-26%	18%	i	-2%	-17%
O=C1NCCCC1C(=O)N/N=C/c1cc([N+](=O)[O-])ccc1O (configuration not stated)	47%[12.7 µM]	40µM*	16%[57 µM]	0%	-15%	50µM*
Cc1ccccc1-c1cc(O)c2c(c1)CN(Cc1nccn1C)CCO2	·	·	·	108%	·	·
O=C(CSc1ccc(-c2cccs2)nn1)NCc1ccccc1Cl	-39%[59 µM]	·	·	·	·	?
COc1cc(C(=O)OCC(=O)NCC2CCCO2)cc(OC)c1OC (configuration not stated)	·	-14%	39%	4%	0%	·
Cn1ccc2cc(-c3csc(CN4CC(C)(NC(=O)C5CC5)C4)n3)ccc21	·	·	·	0%[176 µM]	·	·
CC(=C\c1ccco1)/C=C1/SC(=S)N(CC(=O)O)C1=O	40µM*	-28%	-1%	?	-11%	50µM*
COc1cc(C(=O)Nc2ccc(C(=O)O)cc2)ccc1OC(C)=O	-22%	-12%	14%	0%	-4%	-20%
COc1ccc(OC)c(NC(=O)c2cc(S(=O)(=O)N3CCCCC3)c[nH]2)c1	4%	-13%	21%	·	-2%	-4%
COc1cccc(CSc2nnnn2-c2ccc(O)cc2)c1	3%	-8%	34%	-11%	-14%	-8%
CC(=O)c1ccc(NC(=S)NNC(=O)NC2CCCCC2)cc1	8.9µM*	-28%	-16%	-11%	-19%	?
CC(=O)Nc1cc(-c2ccccc2N(C)C)cn2c(-c3ccccc3)cnc12	·	·	·	45µM*	-3%	·
CCc1cccc(C)c1NC(=S)NCc1ccc2c(c1)cc(C)n2C	40µM*	50µM*	-18%	?	-7%	25µM*
CC(=O)Nc1ccc(Nc2nc(-c3sc(C)nc3C)cs2)cc1	?	-26%	-2%	16µM*!	-21%	?
O=C(N/N=C\c1ccc(Cl)cc1)c1sccc1-n1cccc1	-13%	-12%	26%	23%	0%	3%
CC/C(=N\NC(=S)Nc1ccc(OC)cc1)c1ccc(OC(F)F)cc1	40µM*	?	?	35µM*	-8%	?
CN(C)S(=O)(=O)c1cccc(NC(=S)Nc2ccc3cn[nH]c3c2)c1	-31%	-28%	-3%	-17%	21µM*	-20%
CCN(CC)S(=O)(=O)c1ccc2oc(Nc3ccccc3)nc2c1	32µM*	?	-23%	4%	-21%	-24%
O=C(CCc1ccccc1F)NC1CCCN(C2CCCCCC2)C1 (configuration not stated)	·	·	·	1%	·	·
Cc1cccc(NC(=S)Nc2cccc3ccccc23)c1	·	-27%	5%	?	-6%	?
Clc1ccc(CNCc2ccccc2Cn2cncn2)c(Cl)c1	·	·	·	45µM*	·	·
